# Shown are actives, neighbours in structure and some others; about 2.4% of the full set was active somewhere.
# Pol iota inh = DNA polymerase iota (human) inhibition | Q9UNA4 | Pol iota fluorescent replication assay, 10 min | Potency, µM (top dose mostly 115 µM), inactives show at the highest dose activity, negative = inhibition, usual class: inhibitors | actives 1% (n = 390,000) | AID 588590
# Target sequence (Q9UNA4 whole entry, looked up): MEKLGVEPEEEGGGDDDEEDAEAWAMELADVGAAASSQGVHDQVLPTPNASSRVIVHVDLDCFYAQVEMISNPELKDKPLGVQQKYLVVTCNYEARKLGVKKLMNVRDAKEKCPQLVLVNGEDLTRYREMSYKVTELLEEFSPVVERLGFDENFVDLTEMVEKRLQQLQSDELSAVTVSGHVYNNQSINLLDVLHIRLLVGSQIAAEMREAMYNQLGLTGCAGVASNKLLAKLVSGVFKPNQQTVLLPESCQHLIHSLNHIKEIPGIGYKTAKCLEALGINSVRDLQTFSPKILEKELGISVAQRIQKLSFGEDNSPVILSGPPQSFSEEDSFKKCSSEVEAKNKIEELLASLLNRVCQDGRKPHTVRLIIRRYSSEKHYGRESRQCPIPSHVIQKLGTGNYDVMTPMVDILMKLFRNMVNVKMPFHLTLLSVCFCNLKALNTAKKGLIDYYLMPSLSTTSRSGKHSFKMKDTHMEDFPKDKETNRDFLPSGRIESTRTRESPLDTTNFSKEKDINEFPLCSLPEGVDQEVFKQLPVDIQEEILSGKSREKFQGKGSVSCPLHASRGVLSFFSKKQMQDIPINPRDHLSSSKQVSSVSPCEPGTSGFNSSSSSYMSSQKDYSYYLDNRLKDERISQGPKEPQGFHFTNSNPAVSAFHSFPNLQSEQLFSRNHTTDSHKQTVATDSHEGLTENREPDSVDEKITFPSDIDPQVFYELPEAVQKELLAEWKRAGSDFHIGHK
#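 Fluorescent replication assay read twice, at 0 min and 10 min after adding 50 nM (final) substrate. Enzyme (10 nM) and compounds were first incubated 15 min at room temperature; enzyme-free buffer wells were negative controls.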
# Pol kappa inh = inhibitors of human DNA polymerase kappa; Q9UBT6; purified Pol kappa, fluorescent DNA synthesis assay, 10 min; Potency, µM (series often up to 107 µM), without a hit: at the highest dose activity, negative = inhibition, usual class: inhibitors; actives 0.53% (n = 400,000); note: % is set by controls: 0 for no effect and ±100 for the full control effect
#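 10 nM Pol kappa was preincubated with compounds for 15 min at room temperature. Reaction started with 50 nM (final) substrate. Fluorescence read kinetically at 0 and 10 min.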
# WRN helicase inh = inhibitors of human WRN helicase | Q14191 | WRN helicase unwinding, fluorescent forked duplex, kinetic | Potency, µM (highest dose often 114 µM), for inactives: top-dose activity change, negative = inhibition, most hits filed as inhibitors | actives 0.46% (n = 360,000); note: % is set by controls: 0 for no effect and ±100 for the full control effect; nearly all actives have a fitted effect of over 55% in size
#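 WRN at 20 nM final was preincubated with compound for 15 min at room temperature; reaction started with 100 nM forked duplex oligonucleotide carrying fluorophore and quencher plus 2 mM ATP (final). Unwinding followed kinetically by red fluorescence (ex 525/em 598 nm).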
# Pol eta inh = blocks human DNA polymerase eta activity; AID 588591; actives 1.2% (n = 390,000); Potency, µM (series often up to 114 µM), for the others: at the top dose activity change, negative = inhibition, hits mostly inhibitors; recombinant Pol eta, fluorescent DNA replication assay; Q9Y253; note: % is set by controls: 0 for no effect and ±100 for the full control effect
#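 Pol eta (10 nM) was preincubated with compounds for 15 min at room temperature, after which fluorescent replication substrate (50 nM final) was added to start the reaction. Fluorescence was read kinetically at 0 and 10 min.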
# FEN1 inh = blocks human flap endonuclease 1. P39748. Recombinant FEN1 flap cleavage, fluorescence, 15 min. Potency, µM (top dose mostly 114 µM), inactives show at the highest dose activity change, negative = inhibition, actives largely listed as inhibitors. actives 0.35% (n = 390,000); note: % is set by controls: 0 for no effect and ±100 for the full control effect; nearly all actives have a fitted effect of over 65% in size
#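 With each library titrated from low to high concentration, compounds met 10 nM FEN1 for 15 min at room temperature before 50 nM substrate was added; readings at 0 and 15 min fed four-parameter Hill curve fits.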
# POLB inh = blocks human DNA polymerase beta activity; P06746; Pol beta primer extension/strand displacement, fluorescence kinetic; Potency, µM (series often up to 114 µM), for the others: top-dose activity change, negative = inhibition, hits mostly inhibitors; actives 1.3% (n = 340,000); AID 485314; note: % is set by controls: 0 for no effect and ±100 for the full control effect
#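 Pol beta (10 nM) and compounds were preincubated 15 min at room temperature, then 50 nM substrate (final) started primer extension/strand displacement. Reads were taken at 0 and 10 min; concentration-response data were fitted to a four-parameter Hill equation.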
# Starred values were filed as active, the others as inactive; ? = inconclusive; . = no result given; [ ] = another dose, or the depositor's remark. Calls come from the whole dose curve; as a rule, active = well fitted curve in the direction sought with a large enough effect; inconclusive = small, poorly fitted or top-dose-only effect, or another doubt; inactive = no such curve, though single readings can be large; an effect the other way counts as inactive or inconclusive. Potency is the fitted concentration of half-maximal effect.
SMILES,Pol iota inh,Pol kappa inh,WRN helicase inh,Pol eta inh,FEN1 inh,POLB inh
CN(C)c1cccc2c1c(NS(=O)(=O)c1cn(C)cn1)nn2C,39.8µM*,-9.8%,-0.2%[11.6 µM],-24.3%,-3.6%,-1.6%
CCCN1CCN(CCCNC(=O)c2cnn(-c3ccc(F)cc3)c2-n2cccc2)CC1,9.6%,4.9%,.,-1.0%,-3.7%,9.2%
O=C1c2ccccc2CCC1CNCCc1ccc(O)cc1 (stereo unspecified),.,-2.0%[19.4 µM],.,.,.,.
Cc1ccc(NC(=O)/C(C#N)=C(\N)C(Cl)(Cl)Cl)nc1,262.8%,-2.3%,32.5%,44.7µM*,16.3%,0.3%
Cc1ccc(CNC(=O)c2ccc3c(=O)n(CCCN4CCCC4=O)c(=S)[nH]c3c2)cc1,29.1%,-7.8%,-2.7%,3.9%,-11.0%,31.6µM*
O=C(Cc1ccccc1)Nc1cccc(N2C(=O)C=CC2=O)c1,-13.0%,-16.3%,44.7µM*,-12.7%,7.8%,13.7%
COc1cc2nc(N3CCCN(C)CC3)nc(N)c2cc1OC,-13.3%,-29.8%,.,.,?,.
CC(C)(C)N1C(=O)Cc2c1nc(N)c1c(N)nc(N3CCCCC3CO)c(C#N)c21 (stereo unspecified),20µM*,-10.3%,?,?,-3.2%,-0.3%
COc1cc(O)c2c(=O)c3c(OC)c(O)ccc3oc2c1,7.7%,-5.6%,-6.2%,-21.5%,-15.2%,-27.5%
CNc1c(Br)cc(C(O)C2=CCc3ccccc32)cc1Br (stereo unspecified),-17.1%,6.3%,.,.,6.1%,.
COc1ccccc1N1CCN(c2ncc3c(n2)CCN(Cc2ccccc2C)C3)CC1,16.1%,-12.0%[60.1 µM],.,-20.7%,1.1%,-0.7%
O=CN/C=C/c1cc(O)ccc1O,22.4µM*,44.7µM*,-33.7%,50.1µM*,17.8µM*,?
CC(C)CCN1C(=O)c2ccc(C(=O)Nc3cc(C(=O)O)cc(C(=O)O)c3)cc2C1=O,129.2%,4.1%,-7.0%,-20.2%,5.0%,-1.9%
Cc1cc2c(cc1NS(=O)(=O)c1cccc(C#N)c1)n(C)c(=O)c(=O)n2C,-19.8%,0.0%,.,-22.5%,1.0%,15.7%
Cc1cc2c(=O)c(C(=O)c3ccncc3)cn(CC(=O)Nc3cccc(C)c3C)c2cc1C,?,2.3%[60.1 µM],.,-23.7%,14.3%,39.8µM*
O=C(O)Cn1cc(/C=C/[N+](=O)[O-])c2ccccc21,28.2µM*,-21.3%,-5.1%[11.6 µM],44.7µM*,4.3%,5.8%
O=C(Nc1nnc(SCC(=O)N2CCOCC2)s1)C1CC(=O)N(c2ccccc2)C1 (stereo unspecified),-0.2%,-6.6%,-8.3%,7.0%,9.8%,45.3%
O=C1C=CC(=O)N1c1ccccn1,9.8%,-5.4%,-3.1%,-0.8%,-6.0%,.
CCc1ccc(N2CCn3c2nc2c3c(=O)n(CCc3ccccc3)c(=O)n2C)cc1,3.1%,-19.9%,.,-10.0%,-3.2%,-0.2%
CCOc1ccccc1NC(=O)CSc1ccc(-c2ccco2)nn1,56.2µM*,-23.3%,-14.5%[11.6 µM],?,-1.2%,?

# Assay outcomes: PubChem BioAssay, National Center for Advancing Translational Sciences (NCATS)
